Measured values: PubChem BioAssay (Tox21)
Inconclusive results are not listed. Calls of active or inactive are those of the source. Unless noted, calls follow the shape of the dose curve; as a rule, active = well fitted curve in the direction sought with a large enough effect in the repeat runs; inconclusive = weak or mixed curves; inactive = no such curve, though single readings can be large; an effect the other way counts as inactive or inconclusive.

Assays:
[1] = qHTS assay to identify small molecule antagonists of the estrogen receptor alpha (ER-alpha) signaling pathway using the BG1 cell line in the presence of 0.1 nM 17-beta-estradiol - cell viability counter screen (AID 1259241); also: nearly all actives have a fitted effect of over 40% in size
Outline: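 Cytotoxicity counter-screen: live-cell protease activity measured by fluorescence (30 min reagent step) in the same wells. Cells were VM7Luc4E2 with endogenous ER-alpha and ERE-driven luciferase, treated 22 hr at 37C alongside 0.1 nM 17beta-estradiol final.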

[2] = qHTS assay to identify small molecule antagonists of the androgen receptor (AR) signaling pathway using the MDA cell line in the presence of 0.5 nM R1881 - cell viability counter screen (AID 1259242); also: nearly all actives have a fitted effect of over 45% in size
Outline: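 Concentration-response screen of compounds for toxicity in MDA-kb2 reporter cells: 16 hr at 37C with 0.5 nM R1881, endpoint live-cell protease fluorescence measured in the reporter wells.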

[3] = qHTS assay to identify small molecule phospholipidosis (PLD) inducers (AID 1259344; active = well fitted curve in the direction sought with a large enough effect; an effect the other way counts as inactive or inconclusive)
Outline: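 Read-out is LipidTOX Red fluorescence (ex 595/em 615) imaged in HepG2 cells after 24 h compound exposure at 37 C, with Hoechst nuclear counterstain (ex 352/em 461) allowing per-cell normalisation.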

[4] = qHTS assay to identify small molecule HDAC inhibitors (AID 1259364);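 also: wild-type HCT-116 cells with endogenous class I/II HDAC activity; top concentration of the series differs between compounds; nearly all actives have a fitted effect of over 45% in size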
Outline: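 Screening used wild-type human colon HCT-116 cells incubated overnight, dosed with compounds for 2 hours, and assayed with a homogeneous luminogenic HDAC I/II reagent for 30 minutes at room temperature.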

[5] = qHTS assay to identify small molecule antagonists of the sonic hedgehog signaling (Shh) pathway - cell viability counter screen (AID 1259367); also: nearly all actives have a fitted effect of over 55% in size
Outline: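 Fluorescence read-out (CellTiter-Fluor, 1 hr at 37C) taken after 23 hr compound treatment of 3T3 Gli1-Luc cells stimulated with conditioned medium. Cells were seeded at 2,000 per well and pre-incubated 4 hr.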

[6] = qHTS assay to identify small molecule agonists of the sonic hedgehog signaling (Shh) pathway (AID 1259368; calls by dose curve;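 also: NIH/3T3-derived 3T3Gli1-Luc cells carrying a stable Gli1-driven firefly luciferase reporter; series mostly up to about 92 µM; nearly all actives have a fitted effect of over 15% in size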)
Outline: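 Hedgehog pathway agonism scored by increased firefly luciferase luminescence in 3T3Gli1-Luc cells treated 24 hr at 37 C; detection used a 30 min room-temperature reagent incubation.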

[7] = qHTS assay to identify small molecule antagonists of the sonic hedgehog signaling (Shh) pathway (AID 1259369; calls by dose curve; also: nearly all actives have a fitted effect of over 45% in size; also: potency is read from the fitted curve at half-maximal effect)
Outline: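 NIH/3T3 stable Gli1-Luc clone, 2,000 cells/well, 4hr settle; cpd + conditioned medium 24hr; Luc reagent 30min RT; luminescence.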

[8] = target: Estrogen receptor beta (Homo sapiens) (UniProt Q92731); assay: qHTS assay to identify small molecule agonists of the estrogen receptor beta (ER-beta) signaling pathway (AID 1259377; active = well fitted activation curve with a large enough effect in the signal ratio in the repeat runs, not every such curve was filed as active; the % refers to the signal ratio)
Outline: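 Ratiometric beta-lactamase FRET read-out came after 2 h substrate loading at room temperature. It followed 16 h compound treatment at 37C of GripTite HEK293T cells carrying a UAS-bla reporter, plated in 2% charcoal-stripped FBS medium.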

[9] = target: Estrogen receptor beta (Homo sapiens) (UniProt Q92731); assay: qHTS assay to identify small molecule antagonists of the estrogen receptor beta (ER-beta) signaling pathway (AID 1259378; active = well fitted inhibition curve with a large enough effect in the signal ratio in the repeat runs, not every such curve was filed as active; the % refers to the signal ratio; also: potency is read from the fitted curve at half-maximal effect)
Outline: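 ER-beta-UAS-bla HEK293T cells in 2% charcoal-stripped FBS medium treated with compound plus 1nM final 17-beta-estradiol for 16 hr at 37C. Beta-lactamase reporter read by FRET substrate fluorescence after 2 hours at room temperature.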

[10] = qHTS assay to identify small molecule agonists of the androgen receptor (AR) signaling pathway in the presence of an antagonist - cell viability counter screen (AID 1259379); also: nearly all actives have a fitted effect of over 25% in size; also: potency is read from the fitted curve at half-maximal effect
Outline: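 MDA-kb2 viability measured by CellTiter-Fluor fluorescence in the same wells as the luciferase signal; nilutamide 3.0uM final; 15-point compound titration; 16 hr at 37C.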

[11] = qHTS assay to identify small molecule antagonists of the estrogen receptor beta (ER-beta) signaling pathway - cell viability counter screen (AID 1259382); also: nearly all actives have a fitted effect of over 55% in size; also: potency is read from the fitted curve at half-maximal effect
Outline: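 Readout: luminescence, CellTiter-Glo, same wells as bla assay. System: ER-beta-UAS-bla GripTite HEK293T, 2% charcoal-stripped FBS. Exposure: compounds plus 1nM 17-beta-estradiol, 16 hr, 37C.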

[12] = qHTS assay to identify small molecule agonists or antagonists of the thyroid stimulating hormone receptor (TSHR) signaling pathway - wild type cell line counter screen (AID 1259384; calls by dose curve)
Outline: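 Wild-type Hek293 cells, 800/well, 18 h at 37C, then compound with Ro20-1724 for 30 min RT. cAMP by HTRF (cAMP-d2/anti-cAMP cryptate), 1 h RT, fluorescence read. 15 concentrations, triplicates.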

[13] = target: Thyrotropin receptor (Homo sapiens) (UniProt P16473); assay: qHTS assay to identify small molecule antagonists of the thyroid stimulating hormone receptor (TSHR) signaling pathway (AID 1259385; calls by dose curve; also: nearly all actives have a fitted effect of over 20% in size)
Outline: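 TSHR-HEK293 cells (800/well) plated 18 h, then compounds with Ro20-1724 and TSH at 1.5 ng/mL final, 30 min at room temperature. cAMP quantified by HTRF (cAMP-d2/anti-cAMP-cryptate, 1 h); 15 concentrations in triplicate.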

[14] = qHTS assay to identify small molecule HDAC inhibitors - cell viability counter screen (AID 1259365); also: series mostly up to about 92 µM; nearly all actives have a fitted effect of over 50% in size
Outline: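 CellTiter-Glo luminescence (30 min, room temperature) reported viability after a 2 h compound exposure at 37 C. Cells: wild-type HCT-116, 1,500 per well, seeded the night before.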

[15] = qHTS assay to identify small molecule agonists of the sonic hedgehog signaling (Shh) pathway - cell viability counter screen (AID 1259366); also: nearly all actives have a fitted effect of over 50% in size; also: potency is read from the fitted curve at half-maximal effect
Outline: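 Cytotoxicity counter screen: CellTiter-Fluor reagent added after 23 h compound exposure, then 1 h at 37C and fluorescence read. Cells were 3T3 Gli1-Luc, seeded 2,000 per well and dosed 4 h post-plating.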

[16] = qHTS assay to identify small molecule agonists of the estrogen receptor beta (ER-beta) signaling pathway - cell viability counter screen (AID 1259380); also: nearly all actives have a fitted effect of over 30% in size; also: potency is read from the fitted curve at half-maximal effect
Outline: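 Measured: luminescence from CellTiter-Glo after 30 min at room temperature, added to wells already read for the LiveBLAzer FRET reporter (2 hr substrate); ER-beta-UAS-bla HEK293T cells had 16 hr compound treatment at 37C, 5% CO2.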

[17] = target: Estrogen receptor (Homo sapiens) (UniProt P03372); assay: qHTS assay to identify small molecule agonists of the estrogen receptor alpha (ER-alpha) signaling pathway in the presence of an antagonist (AID 1259383; calls by dose curve; also: top concentration of the series differs between compounds; nearly all actives have a fitted effect of over 15% in size)
Outline: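 Quantitative HTS confirmation: compounds titrated at 15 concentrations onto estrogen-deprived VM7Luc4E2 cells carrying a four-ERE luciferase construct, with ICI-182,780 present at 10.0nM final. Signal is luminescence after 22hr exposure.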

[18] = target: Estrogen receptor (Homo sapiens) (UniProt P03372); assay: qHTS assay to identify small molecule antagonists of the estrogen receptor alpha (ER-alpha) signaling pathway using the BG1 cell line in the presence of 0.1 nM 17-beta-estradiol (AID 1259244); also: nearly all actives have a fitted effect of over 50% in size; also: potency is read from the fitted curve at half-maximal effect
Outline: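 Compounds were tested against 0.1 nM (final) 17beta-estradiol in VM7Luc4E2 cells, which express full-length ER-alpha and an ERE-luciferase reporter; luminescence was recorded following 22 h exposure.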

[19] = target: Androgen receptor (Homo sapiens) (UniProt P10275); assay: qHTS assay to identify small molecule agonists of the androgen receptor (AR) signaling pathway in the presence of an antagonist (AID 1259381; calls by dose curve; also: nearly all actives have a fitted effect of over 15% in size)
Outline: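 Luminescent ONE-Glo read, 30min at room temperature, follows 16hr compound exposure (15 concentrations) of MDA-kb2 cells at 37C, 0% CO2, with nilutamide added at 3.0uM final.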

Measured: Potency

Thyrotropin receptor (Homo sapiens), sequence (P16473 whole entry, looked up): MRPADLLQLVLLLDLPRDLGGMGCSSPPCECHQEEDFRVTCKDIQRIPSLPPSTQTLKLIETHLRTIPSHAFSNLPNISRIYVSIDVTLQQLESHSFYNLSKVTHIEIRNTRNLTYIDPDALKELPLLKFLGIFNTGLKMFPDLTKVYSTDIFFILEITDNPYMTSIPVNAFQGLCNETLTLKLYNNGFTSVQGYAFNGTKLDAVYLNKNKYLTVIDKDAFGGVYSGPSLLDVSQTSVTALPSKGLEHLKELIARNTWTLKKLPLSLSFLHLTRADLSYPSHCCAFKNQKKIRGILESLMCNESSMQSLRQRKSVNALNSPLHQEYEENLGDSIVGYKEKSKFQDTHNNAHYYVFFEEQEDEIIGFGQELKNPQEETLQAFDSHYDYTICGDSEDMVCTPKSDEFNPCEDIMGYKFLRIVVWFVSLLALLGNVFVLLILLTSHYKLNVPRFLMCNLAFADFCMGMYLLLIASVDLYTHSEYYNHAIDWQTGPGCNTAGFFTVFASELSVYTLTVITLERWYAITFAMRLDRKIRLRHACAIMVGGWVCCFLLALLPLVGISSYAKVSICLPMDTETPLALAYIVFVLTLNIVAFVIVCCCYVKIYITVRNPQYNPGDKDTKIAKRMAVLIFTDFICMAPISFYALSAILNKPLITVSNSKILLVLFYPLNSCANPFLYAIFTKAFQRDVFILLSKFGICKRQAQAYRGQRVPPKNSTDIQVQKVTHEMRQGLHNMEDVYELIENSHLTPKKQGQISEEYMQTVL
Estrogen receptor (Homo sapiens), sequence (P03372 whole entry, looked up): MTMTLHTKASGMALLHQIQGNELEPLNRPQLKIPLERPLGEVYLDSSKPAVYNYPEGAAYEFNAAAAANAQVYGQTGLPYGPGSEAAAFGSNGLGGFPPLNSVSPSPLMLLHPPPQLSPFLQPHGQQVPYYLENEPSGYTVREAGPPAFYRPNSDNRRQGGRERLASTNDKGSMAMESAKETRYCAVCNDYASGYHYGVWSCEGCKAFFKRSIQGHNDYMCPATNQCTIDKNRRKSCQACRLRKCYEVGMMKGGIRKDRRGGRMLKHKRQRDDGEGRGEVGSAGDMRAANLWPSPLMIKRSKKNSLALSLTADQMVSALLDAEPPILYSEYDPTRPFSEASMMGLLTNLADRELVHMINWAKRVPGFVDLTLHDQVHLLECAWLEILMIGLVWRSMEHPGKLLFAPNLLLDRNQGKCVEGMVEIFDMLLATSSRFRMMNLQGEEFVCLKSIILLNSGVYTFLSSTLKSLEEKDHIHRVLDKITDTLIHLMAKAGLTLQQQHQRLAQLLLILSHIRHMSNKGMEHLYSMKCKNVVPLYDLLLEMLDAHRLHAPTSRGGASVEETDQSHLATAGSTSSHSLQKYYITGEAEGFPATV
Estrogen receptor beta (Homo sapiens), sequence (Q92731 whole entry, looked up): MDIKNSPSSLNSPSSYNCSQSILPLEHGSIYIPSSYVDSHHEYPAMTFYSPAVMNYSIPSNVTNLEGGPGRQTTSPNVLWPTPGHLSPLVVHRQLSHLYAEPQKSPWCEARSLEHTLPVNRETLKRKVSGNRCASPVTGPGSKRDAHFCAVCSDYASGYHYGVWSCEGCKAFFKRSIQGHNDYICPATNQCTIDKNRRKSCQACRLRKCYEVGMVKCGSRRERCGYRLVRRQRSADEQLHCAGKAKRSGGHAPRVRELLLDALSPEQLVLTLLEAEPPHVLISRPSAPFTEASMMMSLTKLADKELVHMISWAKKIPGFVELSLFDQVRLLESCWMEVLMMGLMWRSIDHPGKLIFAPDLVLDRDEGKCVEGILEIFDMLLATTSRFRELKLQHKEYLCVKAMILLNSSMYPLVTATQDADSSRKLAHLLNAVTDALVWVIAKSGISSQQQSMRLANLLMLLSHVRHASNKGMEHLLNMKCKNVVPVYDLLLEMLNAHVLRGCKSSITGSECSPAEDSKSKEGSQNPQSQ
Androgen receptor (Homo sapiens), sequence (P10275 whole entry, looked up): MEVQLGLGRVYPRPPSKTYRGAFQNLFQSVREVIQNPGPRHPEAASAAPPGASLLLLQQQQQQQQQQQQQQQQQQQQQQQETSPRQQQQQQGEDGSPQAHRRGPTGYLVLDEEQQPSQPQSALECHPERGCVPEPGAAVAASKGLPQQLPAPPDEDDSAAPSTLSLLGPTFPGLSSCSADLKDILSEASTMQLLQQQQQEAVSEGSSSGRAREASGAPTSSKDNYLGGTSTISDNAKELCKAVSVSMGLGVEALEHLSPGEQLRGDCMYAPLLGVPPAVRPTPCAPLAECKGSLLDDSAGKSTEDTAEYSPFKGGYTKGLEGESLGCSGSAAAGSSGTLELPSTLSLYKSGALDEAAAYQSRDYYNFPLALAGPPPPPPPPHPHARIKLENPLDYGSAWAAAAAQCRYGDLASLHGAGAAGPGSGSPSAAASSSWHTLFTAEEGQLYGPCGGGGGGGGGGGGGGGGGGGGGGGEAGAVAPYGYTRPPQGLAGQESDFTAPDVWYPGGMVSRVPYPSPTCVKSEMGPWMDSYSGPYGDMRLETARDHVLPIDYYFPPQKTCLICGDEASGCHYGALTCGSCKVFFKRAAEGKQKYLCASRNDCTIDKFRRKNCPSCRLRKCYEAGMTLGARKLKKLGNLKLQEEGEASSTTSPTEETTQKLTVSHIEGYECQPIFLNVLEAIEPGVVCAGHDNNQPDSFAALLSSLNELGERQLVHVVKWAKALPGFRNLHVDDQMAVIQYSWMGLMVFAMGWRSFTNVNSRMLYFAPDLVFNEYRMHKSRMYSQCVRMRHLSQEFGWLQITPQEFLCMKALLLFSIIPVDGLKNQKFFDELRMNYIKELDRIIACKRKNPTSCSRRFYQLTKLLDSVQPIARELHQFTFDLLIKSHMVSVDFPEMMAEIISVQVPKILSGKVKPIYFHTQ

CN1C[C@@H](NS(=O)(=O)N(C)C)C[C@@H]2c3cccc4c3c(cn4C)C[C@H]21
inactive: [1] | [2] | [3] | [4] | [5] | [6] | [7] | [8] | [9] | [10] | [11] | [12] | [13]

COC(=O)c1ccccc1S(=O)(=O)NC(=O)Nc1nc(C)cc(C)n1
inactive: [1] | [2] | [4] | [14] | [15] | [5] | [6] | [7] | [9] | [10] | [12]

NC1=NC(=O)C(c2ccccc2)O1 (stereo not drawn)
inactive: [1] | [2] | [3] | [4] | [14] | [15] | [6] | [7] | [9] | [10] | [11] | [12] | [13]

[As]#[In]
inactive: [1] | [2] | [4] | [14] | [15] | [5] | [8] | [9] | [10] | [16] | [11] | [12]

CCN(CC)CCOC(=O)C(C)(c1ccccc1)c1ccccc1
inactive: [1] | [2] | [4] | [14] | [15] | [5] | [6] | [8] | [10] | [16] | [11] | [12]

CCNc1nc(NC(C)C)nc(OC)n1
inactive: [1] | [2] | [4] | [14] | [15] | [5] | [6] | [7] | [10] | [16] | [12]

CCCSP(=O)(OCC)Oc1ccc(Br)cc1Cl (stereo not drawn)
inactive: [1] | [2] | [4] | [14] | [15] | [5] | [8] | [10] | [16] | [11] | [12] | [13]

CCOC(=O)NC(=S)Nc1ccccc1NC(=S)NC(=O)OCC
inactive: [1] | [2] | [14] | [15] | [5] | [6] | [7] | [8] | [9] | [10] | [16]

CC1CCCCC1NC(=O)Nc1ccccc1 (stereo not drawn)
inactive: [1] | [2] | [14] | [15] | [5] | [6] | [7] | [9] | [10] | [16] | [11] | [17] | [12] | [13]

CC(N)=S
inactive: [1] | [2] | [4] | [15] | [6] | [7] | [9] | [10] | [16] | [11] | [12]

COC(=O)COc1ccc(Cl)cc1Cl
inactive: [1] | [2] | [4] | [14] | [15] | [6] | [10] | [16] | [11] | [12] | [13]

C=CCC1=C(C)[C@@H](OC(=O)[C@@H]2[C@@H](C=C(C)C)C2(C)C)CC1=O
active: [18] 24.3 µM | [10] 48.6 µM
inactive: [4] | [14] | [6] | [7] | [17] | [12]

CCCSC(=O)N(CCC)CCC
inactive: [1] | [2] | [4] | [15] | [7] | [10] | [16] | [11] | [12]

CC1CCC(=O)O1 (stereo not drawn)
inactive: [1] | [2] | [4] | [15] | [5] | [6] | [7] | [10] | [16] | [11] | [12]

CCN(CC)C(=O)[C@@H]1C=C2c3cccc4[nH]cc(c34)C[C@H]2N(C)C1
inactive: [2] | [18] | [3] | [4] | [14] | [6] | [8] | [9] | [10] | [11] | [17]

O=C(Nc1ccccc1)N(Cc1ccc(Cl)cc1)C1CCCC1
active: [9] 24.3 µM | [10] 68.6 µM
inactive: [1] | [2] | [4] | [6] | [12] | [13]

CSc1ccc(C(=O)C(C)(C)N2CCOCC2)cc1
inactive: [1] | [2] | [4] | [15] | [5] | [8] | [10] | [16] | [11] | [17]

CC(CC(C#N)(c1ccccc1)c1ccccc1)N(C)C (stereo not drawn)
inactive: [1] | [2] | [4] | [6] | [7] | [8] | [10] | [17] | [12] | [13]
active: [16] 60.8 µM

ClCCOCOCCCl
inactive: [1] | [2] | [4] | [14] | [15] | [6] | [7] | [8] | [9] | [10] | [16] | [11] | [12] | [13]

COc1cccc2c1cc([N+](=O)[O-])c1c(C(=O)O)cc3c(c12)OCO3
inactive: [4] | [6] | [8] | [17] | [12]
active: [18] 6.86 µM | [15] 12.2 µM | [7] 1.54 µM | [9] 19.3 µM | [10] 48.6 µM | [16] 48.6 µM | [11] 54.5 µM

CC(C)(C)NCC(O)c1cc(Cl)c(N)c(Cl)c1 (stereo not drawn)
active: [15] 11.9 µM
inactive: [2] | [3] | [4] | [14] | [6] | [7] | [8] | [9] | [10] | [19] | [11] | [13]

CN/C(=N\[N+](=O)[O-])NCC1CCOC1 (stereo not drawn)
inactive: [1] | [2] | [4] | [14] | [15] | [6] | [7] | [9] | [10] | [11] | [12] | [13]

CCC#N
inactive: [1] | [2] | [4] | [15] | [5] | [6] | [7] | [9] | [10] | [16] | [11] | [12] | [13]
